Compound activity: PubChem, several laboratories
Hits are enriched below; roughly 4.5% of the tested compounds scored in any of these assays.
Rce1 inh – inhibitors of yeast Ras-converting enzyme; Q03530; yeast membranes, quenched prenylated peptide cleavage fluorescence; calls only; 0.27% of 290,000 active; AID 2563;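 active means fall in fluorescence gain of 50% or more versus controls, with final raw signal at or below 3038400; inconclusive means same 50% fall but final raw signal above 3038400; inactive means fall in fluorescence gain under 50%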;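 further: plate controls were neutral control wells for no effect and wells lacking membranes for full effect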
Efflux pump mplx – antifungal efflux pump inhibition, Nile Red retention. 0.44% of 330,000 active. S. cerevisiae Candida pump triplex. AID 485275. inhibition, % at 10 µM;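 active means plate passing quality check with inhibition over a set limit, or well fluorescence over plate mean plus 4 SD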;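 further: Nile Red retained in pooled yeast measured as flow cytometry median fluorescence; 0% = buffer negative control and 100% = Enniatin B positive control; higher means more Nile Red kept so more efflux inhibition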
ALR inh – blocks human ALR sulfhydryl oxidase activity. P55789. purified ALR, DTT oxidation, H2O2 HRP-luminol luminescence. inhibition, % (no concentration beside the values). 3.8% of 290,000 active;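 active means mean replicate inhibition above about 79%, with every replicate also reaching it, limit read from the data; inconclusive means only one of the two criteria met; inactive means mean below limit and not every replicate reaching it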
Target sequence (P55789 whole entry, looked up): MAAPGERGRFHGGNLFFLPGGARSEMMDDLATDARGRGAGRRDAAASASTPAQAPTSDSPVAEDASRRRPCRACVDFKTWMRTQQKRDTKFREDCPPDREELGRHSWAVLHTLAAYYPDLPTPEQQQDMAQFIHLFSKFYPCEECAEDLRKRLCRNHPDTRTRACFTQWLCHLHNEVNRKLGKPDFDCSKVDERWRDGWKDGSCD
Rtt109 Vps75 – C. albicans Rtt109 histone acetyltransferase inhibition; AID 540336; Q5AAJ8; inhibition, % at 34.9 µM; 0.16% of 330,000 active; purified Rtt109/Vps75, ThioGlo CoA-SH fluorescence, 4 h;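 active means inhibition of at least 50% in every replicate; inconclusive means best replicate reaches 50% inhibition but some replicates fall short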
Target sequence (Q5AAJ8 whole entry, looked up): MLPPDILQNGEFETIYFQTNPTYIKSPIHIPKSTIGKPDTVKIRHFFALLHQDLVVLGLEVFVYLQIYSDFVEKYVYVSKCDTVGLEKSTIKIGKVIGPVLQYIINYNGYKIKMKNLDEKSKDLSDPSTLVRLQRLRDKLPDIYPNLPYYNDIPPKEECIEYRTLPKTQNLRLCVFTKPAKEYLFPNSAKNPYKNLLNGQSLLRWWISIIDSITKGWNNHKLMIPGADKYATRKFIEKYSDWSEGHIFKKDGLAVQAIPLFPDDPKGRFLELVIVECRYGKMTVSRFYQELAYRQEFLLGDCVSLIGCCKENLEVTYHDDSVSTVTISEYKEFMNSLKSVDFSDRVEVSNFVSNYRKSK
HDAC3 inh – inhibitors of human histone deacetylase 3; O15379; recombinant HDAC3, fluorogenic peptide/trypsin coupled, fluorescence; inhibition, % at 8.3 µM; 0.15% of 320,000 active; AID 2718; in the data active means inhibition above about 26%, passing the limit was not always enough; inconclusive means no clear call, values can overlap the other calls
GRK2 inh – blocks RNA aptamer binding to human GRK2; P25098; bead flow cytometry, FAM-aptamer displacement from GRK2; inhibition of aptamer binding, % at 10 µM; 0.59% of 330,000 active;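 active means inhibition of aptamer binding above 40%, roughly 3 SD of noise, on plates passing a quality check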;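 further: median bead fluorescence of bound FAM aptamer so fluorescent compounds give negative values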
An asterisk follows results filed as active; i = inactive; u = inconclusive; x = not tested or not shown; + = active, no number.

SMILES | Rce1 inh | Efflux pump mplx | ALR inh | Rtt109 Vps75 | HDAC3 inh | GRK2 inh
CC(C)c1ccc(NC2CCCN(C(=O)c3cccnc3)C2)cc1 (stereo not drawn) | i | 0 | 69 | 2 | 10 | 1
CSc1ncc(Cl)c(C(=O)C(C#N)c2nc3c(C)cc(C)cc3c(=O)[nH]2)n1 (stereo not drawn) | i | 0 | 86* | 4 | 0 | 1
CCn1c(C)nc2cc(C(=O)NNC(=S)Nc3ccc(C)cc3)ccc21 | i | 0 | 86* | -8 | 8 | 2
CC(=O)N(c1ccc2oc(=O)sc2c1)S(=O)(=O)c1ccccc1 | i | 0 | 1 | 67* | 5 | 2
O=C(O)CCCN1C(=O)/C(=C/C=C/c2ccco2)SC1=S | i | 0 | u | 17 | -2 | 100*
O=C(O)c1cc(N/N=C/c2ccc(-c3ccccc3)cc2)ccc1Cl | i | 0 | 99* | 2 | 0 | 43*
Cc1oc(-c2ccc(Cl)cc2)nc1CS(=O)CC(=O)NCCN1CCCC1 (stereo not drawn) | i | 0 | 99* | 3 | -2 | 1
COCCCNC(=O)CS(=O)Cc1nc(-c2cccc(OC)c2)oc1C (stereo not drawn) | i | 0 | 99* | 5 | 0 | 0
CCOc1ccc(C2Nc3ccccc3NC3=C2C(=O)CC(C)(C)C3)cc1OC (stereo not drawn) | x | 0 | 98* | 6 | 3 | 0
O=C(CN1CCN(S(=O)(=O)c2ccc(Cl)cc2)CC1)Nc1ccc(N2CCOCC2)cc1 | i | 0 | -3 | 6 | -1 | 0
COC(=O)CSC1=C(C#N)C(c2ccc3c(c2)OCO3)C2=C(CCCC2=O)N1 (stereo not drawn) | i | 0 | 99* | -5 | 7 | 1
Cc1[nH]c2ccccc2c1SCCNC(=O)c1ccc(Br)o1 | i | 0 | 78* | 6 | 7 | 0
COc1ccc(OC)c(/C=N/c2c(-c3ccc(O)c(OC)c3)nc3ccccn23)c1 | + | 0 | u | x | -11 | 0
CCCSc1cc(NCCOC(=O)CCC)c([N+](=O)[O-])c2nonc12 | i | 0 | 97* | 12 | 6 | 4
O=C(NCc1ccccc1OC(F)(F)F)C1CCC(=O)N(C2CC2)C1 (stereo not drawn) | i | 0 | -10 | -5 | -1 | 2
CN(C)c1cccc(C(=O)Nc2ccc(N3CCOCC3)cc2)c1 | i | 0 | 91* | 3 | -1 | 1
NCCc1nnc(SCC(=O)Nc2ccc(Br)cc2)o1 | i | 0 | 98* | -5 | -1 | 0
Cc1cc(C)c(S(=O)(=O)Nc2ccc(O)cc2)c(C)c1 | i | 0 | 99* | 1 | 2 | 1
Cc1nn(CCC(N)=O)c2nc(-c3cccs3)cc(C(F)(F)F)c12 | i | 0 | -1 | -6 | -46 | 2
Cn1c(N)c(C(=O)COC(=O)c2cc(S(=O)(=O)NCc3ccccc3)ccc2O)c(=O)n(C)c1=O | x | x | x | -5 | x | x
O=C(C1CCCC1)N1CCN=C1SCc1cccc([N+](=O)[O-])c1 | i | 0 | 99* | -8 | -2 | 0
Cc1cccc(NC(=O)c2ccccc2NC(=O)c2ccccc2)n1 | i | 0 | 10 | x | 4 | 0
COc1ccccc1CNC(=O)c1cc(-c2ccccc2)n(Cc2cc(C)no2)n1 | x | 0 | -3 | -6 | 2 | 6
CC(C)c1ccc(NC2CCCN(C(=O)c3ccnn3C)C2)cc1 (stereo not drawn) | i | 0 | u | 0 | -3 | 2
COc1cccc(C(=O)OCC(=O)NCCC2=CCCCC2)c1 | x | 0 | x | -5 | 6 | 2
SMILES | Rce1 inh | Efflux pump mplx | ALR inh | Rtt109 Vps75 | HDAC3 inh | GRK2 inh
OCC1CCCN(Cc2ccc(-c3ccccc3)cc2)C1 (stereo not drawn) | i | 0 | 99* | -3 | -1 | 0
Cc1ccc(-c2cn(-c3ccccc3F)c(=S)[nH]2)cc1 | i | 0 | 72 | -1 | 6 | 3
CC1C(=O)N2CCCc3cc(S(=O)(=O)N4CCC(C(N)=O)CC4)cc1c32 (stereo not drawn) | i | 0 | -3 | 0 | -4 | 6
COc1cc(/C=N/NC(=O)C(=O)N2CCCC2)ccc1O | i | 0 | x | -9 | 7 | 0
O=C1CCCC2=C1C(c1ccc(O)c(O)c1)c1c(ccc3ncccc13)N2 (stereo not drawn) | i | 0 | 100* | 3 | 1 | 9
Cc1c(C(=O)N(C)Cc2nc3ccccc3c(=O)[nH]2)oc2ccccc12 | x | 0 | -2 | 1 | 1 | 0
COC(C(=O)N/N=C(\C)c1ccc(O)cc1)c1ccccc1 (stereo not drawn) | x | 0 | 98* | 5 | 4 | 3
COC(=O)N1c2ccccc2C=Cc2ccccc21 | i | 0 | -8 | 1 | 9 | 0
CCCn1c(SCC(=O)Nc2cc(Cl)ccc2OC)nc(O)cc1=O | x | 0 | 98* | 1 | 1 | 0
CSC1=N/C(=C\c2ccc(C)cc2)C(=O)S1 | i | 0 | x | 1 | 3 | 0
CC[N+]1(CC(O)COC2CC(C)CC(C)(C)C2)CCOCC1 (stereo not drawn) | i | 0 | -13 | -13 | 13 | 0
O=C(CSc1nc2ccccc2o1)Nc1nc(-c2ccccc2)cs1 | i | 0 | 99* | 0 | -3 | 4
Cc1ccc(Cn2c(N/N=C/c3ccncc3)nc3c2c(=O)n(C)c(=O)n3C)cc1 | i | 1 | 97* | 6 | 8 | 0
CCN(C(=O)COC(=O)CCOc1ccc(C(C)(C)C)cc1)c1c(N)n(Cc2ccccc2)c(=O)[nH]c1=O | x | x | x | 10 | x | x
CCCCc1ccc(NC(=S)NCc2ccccc2OC)cc1 | i | 0 | -12 | -1 | 10 | 2
C[C@]12c3[nH]c4ccc(Cl)cc4c3CCN1C(=O)[C@@H](CC(=O)NCCc1ccccn1)C[C@@H]2C(=O)N1CCCCC1 | x | 0 | x | -4 | x | 0
O=c1[nH]ncn1-c1ccc(Br)cc1 | i | 0 | 5 | -12 | -5 | 2
COc1ccc(C(=O)NCC(=O)OCC(=O)Nc2sccc2C#N)cc1OC | i | 0 | -14 | x | 2 | 0
CCN(CC)S(=O)(=O)c1cccc(C(=O)N/N=C/c2cc(OC)c(O)c(OC)c2)c1 | i | 0 | 99* | 2 | 5 | 0
Cc1ccccc1NC(=O)CSC(N)=O | i | 0 | x | u | -1 | 0
O=C(c1ccccc1)c1ccc2ccccc2c1 | x | x | x | 1 | x | x
COc1cc(/C=N/NC(=O)C(N)=O)cc(OC)c1O | i | 0 | 99* | 7 | 10 | 1
COc1ccc(-c2nnc(SCC(=O)O)n2Cc2ccccc2)cc1 | i | 0 | x | 2 | 0 | 2
Cc1csc(NC(=O)CSc2nncn2C)n1 | i | 0 | -9 | -10 | 1 | 0
Cc1ccc(S(=O)(=O)c2ccsc2NC(=O)c2ccccc2)cc1 | x | x | x | -1 | x | x
O=C(CSC1=NC(=O)C(c2ccccc2)C(=O)N1)Nc1ccccc1Cl (stereo not drawn) | i | 0 | 99* | 9 | -4 | 1
NC(=O)Cn1ccc(O)c(Cc2ccc(Cl)cc2Cl)c1=O | i | 0 | x | -2 | -1 | 0
